Test [1] in a line: ATG_E_Box_CIS: Attagene CIS-FACTORIAL HepG2 Assay for human Enhancer Box (E-box) (AID 2282936). Particulars: HepG2 E-box cis-reporter transcription, actives raise or lower the signal. In short, it runs like this:
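HepG2 cells transiently transfected with multiplexed cis-element reporter units sensing endogenous transcription factor activity; 24 h compound exposure. Reporter mRNA measured by RT-PCR, 6-FAM primer extension, HpaI digestion and capillary electrophoresis; bidirectional fit versus DMSO.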

For test [2], the target named is Heat shock factor protein 1 (Homo sapiens) (UniProt Q00613). Put plainly: ATG_HSE_CIS: Attagene CIS-FACTORIAL HepG2 Assay for human Heat Shock Transcription Factor 1 (HSE) (AID 2282953). Particulars: HepG2 HSE cis-reporter, Attagene RNA transcription; actives raise or lower the signal. The gist of the method: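 HepG2 cells transfected with cis-promoter reporter units sensing endogenous transcription factor activity; reporter mRNA quantified 24 h post-dose by RT-PCR and capillary electrophoresis of 6-FAM-labelled products. Bidirectional fitting against DMSO.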
Chain of Heat shock factor protein 1 (Homo sapiens) (Q00613 whole entry, looked up): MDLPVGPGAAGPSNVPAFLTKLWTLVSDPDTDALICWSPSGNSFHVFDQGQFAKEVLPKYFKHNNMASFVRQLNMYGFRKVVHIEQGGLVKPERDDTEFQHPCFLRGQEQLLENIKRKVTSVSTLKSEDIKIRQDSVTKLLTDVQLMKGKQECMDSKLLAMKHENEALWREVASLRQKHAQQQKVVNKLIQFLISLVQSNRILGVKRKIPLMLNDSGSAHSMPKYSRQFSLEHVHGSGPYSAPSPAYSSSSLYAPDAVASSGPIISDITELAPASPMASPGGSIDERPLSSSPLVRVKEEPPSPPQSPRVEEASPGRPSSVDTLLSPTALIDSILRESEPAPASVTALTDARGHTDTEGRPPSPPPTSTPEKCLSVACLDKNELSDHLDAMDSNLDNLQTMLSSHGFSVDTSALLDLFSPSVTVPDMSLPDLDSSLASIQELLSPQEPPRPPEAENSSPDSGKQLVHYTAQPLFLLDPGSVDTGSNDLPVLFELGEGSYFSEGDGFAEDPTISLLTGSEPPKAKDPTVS

The nature of test [3]: ATG_PPRE_CIS: Attagene CIS-FACTORIAL HepG2 Assay for human Peroxisome Proliferator-activated Response Element (PPRE) (AID 2282958). Particulars: HepG2 PPRE cis-element reporter, Attagene transcription factor profiling; actives raise or lower the signal. The gist of the method:
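PPRE activity in HepG2: transient cis-reporter transfection, 24 h compound incubation, reporter mRNA by RT-PCR and CE fluorescence; gain/loss fitted against DMSO.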

Test [4] can be described thus: ATG_RORE_CIS: Attagene CIS-FACTORIAL HepG2 Assay for human RAR-related Orphan Receptor Element (RORE) (AID 2282959). Particulars: HepG2 Attagene cis-factorial RORE reporter, mRNA; actives raise or lower the signal. In short, it runs like this:
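A 24-hour exposure of transfected HepG2 hepatoma cells precedes RNA isolation and reporter RT-PCR. Labeled products are digested with HpaI and resolved by capillary electrophoresis, with gain or loss of signal scored relative to DMSO.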

Test [5] has as its target Transcription factor Sp1 (Homo sapiens) (UniProt P08047). Put plainly: ATG_Sp1_CIS: Attagene CIS-FACTORIAL HepG2 Assay for human Specificity Protein 1 (Sp1) (AID 2282961). Particulars: HepG2 Sp1 cis-reporter transcription, actives raise or lower the signal. In short, it runs like this:
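Liver-derived HepG2 cells, cis-element reporter library, 24 h treatment; RNA isolated, cDNA amplified with reporter-specific primers, FAM-labeled fragments sized on capillary analyzer. DMSO baseline, bidirectional curve fit.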

Test [6] can be described thus: ATG_SREBP_CIS: Attagene CIS-FACTORIAL HepG2 Assay for human Sterol Regulatory Element Binding (SREBP) (AID 2282962). Particulars: HepG2 Attagene cis-factorial SREBP reporter, mRNA; actives raise or lower the signal. In short, it runs like this:
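HepG2 cells transiently transfected with multiplexed cis-promoter reporter units sensing endogenous transcription factors; reporter mRNA measured 24 h after dosing by RT-PCR, 6-FAM labeling, HpaI digestion and capillary electrophoresis. Bidirectional fit versus DMSO.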

Test [7] is described as follows: ATG_TCF_b_cat_CIS: Attagene CIS-FACTORIAL HepG2 Assay for human T-Cell-Factor with beta-catenin (TCF/b-cat) (AID 2282965). Particulars: HepG2 TCF/beta-catenin cis-reporter transcription, actives raise or lower the signal. In short, it runs like this: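 Using capillary electrophoresis as the read-out, labelled reporter cDNA fragments from transiently transfected HepG2 were sized and quantified. Exposure lasted 24 hours; activity in either direction was referenced to DMSO.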

Test [8] in a line: ATG_TAL_CIS: Attagene CIS-FACTORIAL HepG2 Assay for human TAL Basal Promoter (AID 2282966).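 Note: background control endpoint measuring basal TAL promoter reporter mRNA not a specific factor.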 Particulars: HepG2 Attagene cis-factorial TAL promoter reporter; actives raise or lower the signal. The gist of the method:
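In this cell-based multiplex, HepG2 liver cells bearing cis-promoter reporter constructs are dosed for 24 hours. Total RNA is reverse-transcribed and amplified, labelled fragments are sized by capillary electrophoresis, and signal changes are fitted bidirectionally versus DMSO.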

Test [9] is described as follows: ATG_TGFb_CIS: Attagene CIS-FACTORIAL HepG2 Assay for human Transforming Growth Factor (TGF) (AID 2282967). Particulars: HepG2 Attagene CIS TGFb reporter, mRNA transcription; actives raise or lower the signal. In short, it runs like this:
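HepG2 cells transiently transfected with cis-promoter-driven multiple reporter units measure endogenous TF activity; reporter mRNA quantified at 24 h by RT-PCR, FAM labeling, HpaI digestion and capillary electrophoresis. Bidirectional fit vs DMSO.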

Test [10] is described as follows: ATG_VDRE_CIS: Attagene CIS-FACTORIAL HepG2 Assay for human Vitamin D Receptor Element (VDRE) (AID 2282968). Particulars: HepG2 VDRE cis-reporter transcription, actives raise or lower the signal. The gist of the method:
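HepG2 cells transiently transfected with cis-element reporter units, dosed 24 h; reporter mRNA measured by RT-PCR, 6-FAM labeling, HpaI digestion and capillary electrophoresis. Activity fitted bidirectionally against DMSO baseline.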

In test [11] the target is X-box-binding protein 1 (Homo sapiens) (UniProt P17861). Put plainly: ATG_Xbp1_CIS: Attagene CIS-FACTORIAL HepG2 Assay for human X-box Binding Protein 1 (XBP1) (AID 2282972). Particulars: HepG2 XBP1 cis-element reporter, Attagene multiplex; actives raise or lower the signal. In short, it runs like this: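 HepG2 cells transiently transfected with multiple cis-element reporter units report endogenous TF activity; 24 h exposure, then reporter mRNA measured by RT-PCR, 6-FAM labelling, HpaI digestion and capillary electrophoresis. Bidirectional fitting versus DMSO.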
Chain of X-box-binding protein 1 (Homo sapiens) (P17861 whole entry, looked up): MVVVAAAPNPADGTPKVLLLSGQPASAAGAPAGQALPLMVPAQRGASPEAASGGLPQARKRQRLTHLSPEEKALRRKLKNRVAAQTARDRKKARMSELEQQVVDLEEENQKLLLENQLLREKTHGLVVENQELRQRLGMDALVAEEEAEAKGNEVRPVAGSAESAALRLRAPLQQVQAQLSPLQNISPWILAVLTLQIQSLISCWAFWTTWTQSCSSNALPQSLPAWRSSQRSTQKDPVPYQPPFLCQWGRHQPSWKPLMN

Test [12] is described as follows: ATG_M_32_TRANS: Attagene TRANS-FACTORIAL HepG2 Assay for M32 Transcription Factor (Internal Marker) (AID 2282984; active = hit-call score of the fitted dose curve at least 0.9, where 1 is the maximum;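 note: transcript level of a background control reporter unit measured by RT-PCR and capillary electrophoresis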). Particulars: HepG2 Attagene TRANS M32 internal marker reporter. The gist of the method:
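HepG2 cells transiently transfected with multiple GAL4-UAS reporter transcription units, dosed for 24 hours; reporter mRNA quantified by RT-PCR, 6-FAM primer extension, HpaI digestion and capillary electrophoresis. Gain-of-signal fitted versus DMSO baseline; internal background-control marker.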

Test [13] addresses Transcriptional activator Myb (Homo sapiens) (UniProt P10242). Put plainly: ATG_Myb_CIS: Attagene CIS-FACTORIAL HepG2 Assay for human Myeloblastosis (Myb) Proto-Oncogene Transcription Factor (AID 2282986). Particulars: HepG2 Attagene CIS-FACTORIAL Myb reporter transcription; actives raise or lower the signal. In short, it runs like this: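 After 24 h of compound dosing, total RNA from transfected HepG2 cells is reverse-transcribed and the reporter sequences amplified, labeled and separated by capillary electrophoresis. Values come from bidirectional fitting against DMSO.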

Test [14] concerns the target Nuclear respiratory factor 1 (Homo sapiens) (UniProt Q16656). Put plainly: ATG_NRF1_CIS: Attagene CIS-FACTORIAL HepG2 Assay for human Nuclear Respiratory Factor 1 (NRF1) Orphan Gene (AID 2282987). Particulars: HepG2 NRF1 cis-element reporter, Attagene multiplex; actives raise or lower the signal. The gist of the method: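 Measured: fluorescent reporter-specific RT-PCR products from transfected HepG2 cells, separated by capillary electrophoresis. Exposure lasted 24 h. Analysis used bidirectional curve fitting with DMSO as negative control.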

The nature of test [15]: ATG_NFI_CIS: Attagene CIS-FACTORIAL HepG2 Assay for human Nuclear Factor I (NFI) (AID 2282989). Particulars: HepG2 cis-regulatory reporter, NFI response element transcription; actives raise or lower the signal. The gist of the method:
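Endogenous TF activity in HepG2 cells transiently transfected with cis-element-driven multiplexed reporter units, read 24 h after dosing. Reporter mRNA quantified by RT-PCR, 6-FAM labelling, HpaI digestion and capillary electrophoresis; bidirectional fit versus DMSO.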

Test [16] deals with Myc proto-oncogene protein (Homo sapiens) (UniProt P01106). Put plainly: ATG_Myc_CIS: Attagene CIS-FACTORIAL HepG2 Assay for human Myelocytomatosis (Myc) Proto-Oncogene Transcription Factor (AID 2282990). Particulars: HepG2, Attagene cis-reporter transcription factor activity; actives raise or lower the signal. The gist of the method: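 Multiplexed cis-reporter transcription in HepG2 cells after 24 h chemical treatment. Reporter mRNA measured by RT-PCR and capillary electrophoresis fluorescence; activity fitted bidirectionally against DMSO control.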
Chain of Myc proto-oncogene protein (Homo sapiens) (P01106 whole entry, looked up): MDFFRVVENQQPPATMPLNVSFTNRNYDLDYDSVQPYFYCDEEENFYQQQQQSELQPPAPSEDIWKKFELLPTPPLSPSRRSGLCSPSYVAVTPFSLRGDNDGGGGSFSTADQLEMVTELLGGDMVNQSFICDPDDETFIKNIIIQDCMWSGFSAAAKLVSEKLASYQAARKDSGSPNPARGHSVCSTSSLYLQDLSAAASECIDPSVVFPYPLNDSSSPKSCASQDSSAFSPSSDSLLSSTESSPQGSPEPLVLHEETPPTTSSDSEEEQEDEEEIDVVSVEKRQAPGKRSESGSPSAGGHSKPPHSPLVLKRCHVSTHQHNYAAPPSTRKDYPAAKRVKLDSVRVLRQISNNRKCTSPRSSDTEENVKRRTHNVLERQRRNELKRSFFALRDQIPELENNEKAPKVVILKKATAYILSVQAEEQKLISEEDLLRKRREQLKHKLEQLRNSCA

The nature of test [17]: ATG_NRF2_ARE_CIS: Attagene CIS-FACTORIAL HepG2 Assay for human Nuclear Factor Erythroid 2 Related Factor 2 (NFR2) response to Antioxidant Response Elements (ARE) (AID 2282992). Particulars: HepG2 Attagene ARE/NRF2 reporter, transcription factor activity; actives raise or lower the signal. In short, it runs like this: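 HepG2 cells transiently transfected with multiplexed cis-element reporter constructs, 24 h after chemical dosing; reporter mRNA quantified by RT-PCR, fluorescent primer extension, HpaI digestion and capillary electrophoresis. Bidirectional fit relative to DMSO.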

Test [18] is described as follows: ATG_Oct_MLP_CIS: Attagene CIS-FACTORIAL HepG2 Assay for human Octamer-Binding Transcription Factor (Oct) (AID 2282993). Particulars: HepG2 Attagene cis-factorial Oct reporter, mRNA; actives raise or lower the signal. The gist of the method: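 HepG2 cells transiently transfected with cis-element-driven reporter transcription units (endogenous TF activity); 24 h compound exposure. Reporter mRNA quantified by RT-PCR, 6-FAM labelling, HpaI digestion and capillary electrophoresis; bidirectional fit versus DMSO baseline.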

For test [19], the target named is Cellular tumor antigen p53 (Homo sapiens) (UniProt P04637). Put plainly: ATG_p53_CIS: Attagene CIS-FACTORIAL HepG2 Assay for human p53 Transcription Factor (AID 2282994). Particulars: HepG2 p53 cis-element reporter, Attagene mRNA; actives raise or lower the signal. In short, it runs like this: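 HepG2 cells transiently transfected with cis-regulated multiple reporter transcription units, dosed 24 h. Reporter mRNA measured by RT-PCR, 6-FAM primer extension, HpaI digestion and capillary electrophoresis; bidirectional fit relative to DMSO.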
Chain of Cellular tumor antigen p53 (Homo sapiens) (P04637 whole entry, looked up): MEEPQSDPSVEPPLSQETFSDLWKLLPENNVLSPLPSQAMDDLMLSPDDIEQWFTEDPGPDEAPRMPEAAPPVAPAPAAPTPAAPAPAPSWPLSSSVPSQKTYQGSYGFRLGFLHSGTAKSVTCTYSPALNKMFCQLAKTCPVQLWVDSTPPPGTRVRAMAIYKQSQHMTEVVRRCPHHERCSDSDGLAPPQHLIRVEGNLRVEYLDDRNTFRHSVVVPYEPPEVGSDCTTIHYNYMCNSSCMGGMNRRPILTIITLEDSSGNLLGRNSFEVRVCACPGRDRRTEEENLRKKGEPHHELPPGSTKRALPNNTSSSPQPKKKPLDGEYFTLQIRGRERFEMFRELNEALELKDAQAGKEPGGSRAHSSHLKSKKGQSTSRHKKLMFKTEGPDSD

Test [20] addresses Peroxisome proliferator-activated receptor gamma (Homo sapiens) (UniProt P37231). Put plainly: ATG_PPARg_TRANS: Attagene TRANS-FACTORIAL HepG2 Assay for human Peroxisome Proliferator-activated Receptor-gamma (PPARg) (AID 2283007; active = hit-call score of the fitted dose curve at least 0.9, where 1 is the maximum). The gist of the method:
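Twenty-four hours after chemical dosing of transiently transfected HepG2 cells, isolated RNA was converted to cDNA, reporter sequences amplified and 6-FAM-labelled, then HpaI-digested and analysed by capillary electrophoresis. Signal increase against DMSO was fitted.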

Records with an inconclusive call do not appear. Active and inactive are the calls of the source. Rule for the calls, unless noted: active = hit-call score of the fitted dose curve at least 0.9, where 1 is the maximum; inactive = score below 0.9.

In general, AC50 refers to the concentration giving half of the maximal activity seen.

Chain of Peroxisome proliferator-activated receptor gamma (Homo sapiens) (P37231 whole entry, looked up): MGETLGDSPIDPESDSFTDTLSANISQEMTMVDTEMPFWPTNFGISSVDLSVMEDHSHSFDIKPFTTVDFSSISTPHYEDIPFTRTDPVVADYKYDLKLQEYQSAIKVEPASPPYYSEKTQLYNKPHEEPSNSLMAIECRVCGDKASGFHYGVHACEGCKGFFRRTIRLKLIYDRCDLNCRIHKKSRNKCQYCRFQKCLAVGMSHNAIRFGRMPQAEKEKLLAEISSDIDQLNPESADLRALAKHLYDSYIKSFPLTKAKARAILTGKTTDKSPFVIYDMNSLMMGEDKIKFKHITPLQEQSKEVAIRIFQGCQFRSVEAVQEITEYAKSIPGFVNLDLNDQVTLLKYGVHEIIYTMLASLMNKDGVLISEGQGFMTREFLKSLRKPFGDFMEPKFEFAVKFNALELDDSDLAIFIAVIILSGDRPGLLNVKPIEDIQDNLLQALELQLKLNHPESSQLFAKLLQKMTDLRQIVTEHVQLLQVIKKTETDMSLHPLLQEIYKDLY
Chain of Transcriptional activator Myb (Homo sapiens) (P10242 whole entry, looked up): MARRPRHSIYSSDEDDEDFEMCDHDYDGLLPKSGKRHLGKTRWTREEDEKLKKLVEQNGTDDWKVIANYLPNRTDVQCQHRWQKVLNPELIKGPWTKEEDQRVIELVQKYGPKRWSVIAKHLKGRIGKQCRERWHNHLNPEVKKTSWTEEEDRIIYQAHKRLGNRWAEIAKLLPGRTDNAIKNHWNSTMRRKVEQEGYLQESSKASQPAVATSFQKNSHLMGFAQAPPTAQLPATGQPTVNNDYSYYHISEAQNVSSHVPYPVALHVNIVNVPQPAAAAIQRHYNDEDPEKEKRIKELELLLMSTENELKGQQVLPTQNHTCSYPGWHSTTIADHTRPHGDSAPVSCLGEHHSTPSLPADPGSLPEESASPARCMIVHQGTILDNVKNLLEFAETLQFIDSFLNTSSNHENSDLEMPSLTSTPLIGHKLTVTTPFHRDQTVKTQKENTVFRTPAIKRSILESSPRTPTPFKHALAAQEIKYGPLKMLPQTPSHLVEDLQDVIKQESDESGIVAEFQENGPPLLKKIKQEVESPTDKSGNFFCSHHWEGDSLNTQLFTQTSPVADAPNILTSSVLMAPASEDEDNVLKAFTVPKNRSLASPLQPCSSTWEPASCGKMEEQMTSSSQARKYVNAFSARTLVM
Chain of Nuclear respiratory factor 1 (Homo sapiens) (Q16656 whole entry, looked up): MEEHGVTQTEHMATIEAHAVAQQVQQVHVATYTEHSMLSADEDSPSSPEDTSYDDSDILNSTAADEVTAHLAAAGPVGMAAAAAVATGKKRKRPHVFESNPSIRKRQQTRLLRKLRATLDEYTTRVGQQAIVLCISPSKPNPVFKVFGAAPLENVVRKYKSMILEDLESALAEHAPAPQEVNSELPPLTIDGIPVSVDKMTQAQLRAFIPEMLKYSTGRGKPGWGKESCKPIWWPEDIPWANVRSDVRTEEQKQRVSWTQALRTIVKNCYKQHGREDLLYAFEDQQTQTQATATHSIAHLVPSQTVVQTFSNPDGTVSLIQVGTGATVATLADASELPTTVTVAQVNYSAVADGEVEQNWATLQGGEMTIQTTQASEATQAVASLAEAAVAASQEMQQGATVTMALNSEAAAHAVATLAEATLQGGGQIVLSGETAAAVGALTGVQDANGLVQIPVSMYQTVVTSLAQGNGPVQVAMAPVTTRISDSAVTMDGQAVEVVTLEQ
Chain of Transcription factor Sp1 (Homo sapiens) (P08047 whole entry, looked up, the tested form may be a part): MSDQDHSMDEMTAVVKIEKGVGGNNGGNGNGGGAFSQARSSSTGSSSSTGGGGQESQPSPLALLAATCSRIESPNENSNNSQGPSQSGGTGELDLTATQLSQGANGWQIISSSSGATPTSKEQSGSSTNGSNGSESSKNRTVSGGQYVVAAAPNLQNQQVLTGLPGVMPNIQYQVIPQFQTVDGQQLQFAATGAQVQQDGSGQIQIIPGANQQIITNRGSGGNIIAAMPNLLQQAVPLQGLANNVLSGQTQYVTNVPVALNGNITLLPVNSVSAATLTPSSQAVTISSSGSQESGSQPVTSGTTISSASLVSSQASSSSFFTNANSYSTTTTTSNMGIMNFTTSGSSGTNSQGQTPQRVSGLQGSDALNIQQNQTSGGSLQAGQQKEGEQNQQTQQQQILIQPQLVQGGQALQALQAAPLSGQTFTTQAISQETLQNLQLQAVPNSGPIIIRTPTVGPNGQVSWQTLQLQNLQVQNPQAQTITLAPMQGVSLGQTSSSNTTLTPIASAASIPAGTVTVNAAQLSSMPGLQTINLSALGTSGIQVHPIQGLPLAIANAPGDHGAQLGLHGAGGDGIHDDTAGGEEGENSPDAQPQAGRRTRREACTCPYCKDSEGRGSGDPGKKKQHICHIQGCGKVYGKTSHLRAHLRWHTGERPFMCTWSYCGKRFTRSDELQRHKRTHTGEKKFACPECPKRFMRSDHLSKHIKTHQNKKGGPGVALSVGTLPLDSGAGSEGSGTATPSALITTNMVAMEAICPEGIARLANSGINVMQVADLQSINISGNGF

On to `CC(=O)c1cc2c(cc1C)C(C)(C)C(C)CC2(C)C` (stereo unspecified), for which the outcome in test [1], in test [3], in test [8], in test [9], in [10] and in test [12] was inactive. Besides, the molecule was called inactive in test [14], in [19] and in test [20]. The AC50 in [2] is 116 µM (active); in test [4] it was 166 µM (active); in [5], 27.2 µM (active); in [6] it was 46.1 µM (active); in [7], 168 µM (active); in test [11] it was 66.6 µM (active). For the same molecule, the AC50 is 55.9 µM (active) in test [13]; 25.4 µM (active) in test [15]; 60.9 µM (active) in test [16]; 26.7 µM (active) in test [17]; 64.3 µM (active) in test [18].
As for `O=C(O)c1cc[c]([Hg][Cl])cc1`, the outcome in test [1], in test [2], in test [3], in test [4], in [6] and in test [7] was inactive. In addition, the molecule was classed as inactive in test [8], in [9], in test [10], in test [13], in test [14] and in [16]. Besides, the AC50 in test [5] is 11.1 µM (active); in test [11] it was 7.19 µM (active); in [15] it was 11.1 µM (active); in [17] it was 11.1 µM (active); in test [18], 6.74 µM (active); in [19], 7.47 µM (active). Besides, the AC50 in test [20] was 44.6 µM (active).
Consider `N#CCCCCC#N`, for which the outcome in test [1], in test [2], in test [3], in [4], in test [5] and in test [6] was inactive. For the same molecule, the outcome in test [7], in [8], in [9], in [10], in [11] and in test [13] was inactive. The molecule was classed as inactive in [14], in [15], in test [16], in test [17], in test [18] and in test [19].
Consider `Oc1ccc(C2(c3ccc(O)cc3)c3ccccc3-c3ccccc32)cc1`, for which the AC50 is 17 µM (active) in test [1]; 17.5 µM (active) in test [2]; 18.6 µM (active) in [4]; 13.6 µM (active) in test [6]; 5 µM (active) in test [10]; 13.6 µM (active) in [11]. For the same molecule, the results for the concentration at half-maximal activity (AC50) in test [14], in test [18] and in [19] were 19.1 µM (active), 9.82 µM (active) and 17.2 µM (active), respectively. Further, the molecule was classed as inactive in [3], in test [5], in [7], in [8], in test [9] and in test [12]. The call in [13], in test [16], in test [17] and in test [20] was inactive.

Values taken from PubChem BioAssay (EPA / NIEHS).
